Source: PubChem BioAssay
TrxR1 inh: qHTS Assay for Inhibitors of Mammalian Selenoprotein Thioredoxin Reductase 1 (TrxR1): qHTS. recombinant rTrxR1, NADPH fluorescence consumption, selenite substrate. 1% of 390,000 active. Thioredoxin reductase 1, cytoplasmic (Rattus norvegicus), O89049. Potency, µM (top dose mostly 114 µM), for inactives: top-dose activity change, negative = inhibition, hits mostly inhibitors; also: potency is read from the fitted curve at half-maximal effect; nearly all actives have a fitted effect of over 65% in size
Target sequence (O89049 whole entry, looked up): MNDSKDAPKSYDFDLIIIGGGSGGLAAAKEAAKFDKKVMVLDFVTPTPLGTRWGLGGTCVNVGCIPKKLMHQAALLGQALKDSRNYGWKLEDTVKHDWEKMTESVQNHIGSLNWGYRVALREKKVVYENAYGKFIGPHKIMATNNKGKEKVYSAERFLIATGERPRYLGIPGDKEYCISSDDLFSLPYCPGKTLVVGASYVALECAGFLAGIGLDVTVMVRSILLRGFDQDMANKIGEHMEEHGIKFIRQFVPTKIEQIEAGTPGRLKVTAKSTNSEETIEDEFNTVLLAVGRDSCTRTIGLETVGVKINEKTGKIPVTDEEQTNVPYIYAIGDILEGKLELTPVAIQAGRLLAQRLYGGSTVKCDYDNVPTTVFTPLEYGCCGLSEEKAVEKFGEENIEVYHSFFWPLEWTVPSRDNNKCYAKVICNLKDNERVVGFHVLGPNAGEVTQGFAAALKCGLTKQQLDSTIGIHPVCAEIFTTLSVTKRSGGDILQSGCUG
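Rat TrxR1 (90 nM in the dispensed reagent) was pre-reduced with 400 uM NADPH for 5 min at room temperature, then incubated with compound for 15 min. After 400 uM selenite was added, NADPH fluorescence (Ex 340/Em 450 nm) was followed for 8 min.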
CtBP-E1A inh: qHTS Assay for Inhibitors of the CtBP/E1A Interaction; CtBP / adenovirus E1A interaction (AlphaScreen); AlphaScreen GST-E1A/His-CtBP binding, 1536-well; stronger effect = lower value; activity change, % (test concentration not listed); 0.49% of 340,000 active; AID 651724, 2012; in the data active = activity change below about -65%; inconclusive = mostly about -30% to -63%
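Protein mix (5X: 125 nM each GST-E1A, His-CtBP) was incubated with pinned compound 2 h at 37 deg C in dark, in 50 mM Tris pH 8.0 buffer with 300 mM NaCl. Glutathione donor and nickel acceptor beads followed; AlphaScreen signal read after 1 h.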
Eya2 inh: qHTS Assay for Inhibitors of the Phosphatase Activity of Eya2; recombinant Eya2, OMFP fluorescence dephosphorylation (OMFP is methylfluorescein phosphate); 0.006% of 330,000 active; Potency, µM (highest dose often 76.9 µM), for the others: at the highest dose activity, negative = inhibition, most hits filed as inhibitors; Protein phosphatase EYA2 (Homo sapiens), O00167; also: potency is read from the fitted curve at half-maximal effect
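Eya2 protein (added as 0.2 uM solution) was preincubated with compound for 10 min at ambient temperature in 50 mM HEPES pH 7.5, 50 mM NaCl, 5 uM MgCl2, 0.05% BSA, 1 mM DTT. OMFP (added at 50 uM) then reacted 10 min; fluorescence read at 485/525 nm.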
Six1-Eya2 inh: qHTS Assay for Inhibitors of the Six1/Eya2 Interaction; 0.56% of 360,000 active; activity change, % (test concentration not listed); Homeobox protein SIX1 (Homo sapiens) + Protein phosphatase EYA2 (Homo sapiens), …; AID 651725, 2012; AlphaScreen GST-Six1/His-Eya2 binding, biochemical; stronger effect = lower value; in the data active = activity change below about -65%; inconclusive = mostly about -30% to -63%
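GST-Six1 + His-Eya2 (5X stock: 250/500 nM); Tris pH 8.0, 300 mM NaCl, 0.05% BSA, 0.02% Tween 20; GSH donor/Ni acceptor beads; 1 h 37 °C dark; AlphaScreen readout.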
TrxR1 substrate: qHTS Assay for Substrates of Mammalian Selenoprotein Thioredoxin Reductase 1 (TrxR1): qHTS | AID 588456, 2011 | purified TrxR1 substrate turnover, NADPH consumption readout | Thioredoxin reductase 1, cytoplasmic (Rattus norvegicus), O89049 | 0.01% of 390,000 active | Potency, µM (doses to about 114 µM), without a hit: top-dose activity change, negative = substrate turnover; also: potency is read from the fitted curve at half-maximal effect; nearly all actives have a fitted effect of over 50% in size
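Rat TrxR1, dispensed at 90 nM, was prereduced with 400 uM NADPH (final) for 5 min at ~22 deg C, then incubated with compound 15 min before 400 uM selenite. A first-read NADPH fluorescence drop versus no-compound background flagged substrates.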
GALK inh: qHTS Assay for Inhibitors of Human Galactokinase (GALK) | P51570 | Purified GALK, Kinase-Glo residual ATP luminescence | Potency, µM (doses to about 57.5 µM), for the others: top-dose activity change, negative = inhibition, usual class: inhibitors | 0.007% of 270,000 active | AID 1868, 2009; also: potency is read from the fitted curve at half-maximal effect
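ATP-depletion format; final 35 uM ATP, 100 uM D-galactose, 5 nM enzyme; pH 8.0 HEPES/Mg2+ buffer; 60 min RT; luminescence read 10 min after detection reagent.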
Active calls of the source: *; i = inactive; u = inconclusive; x = not tested or not shown; ! = not active in a repeat; [ ] = remark or other dose. Sampled rows, rich in hits. Any-hit rate of the full collection: about 1.5%. Unless noted, calls follow the shape of the dose curve; as a rule, active = well fitted curve in the direction sought with a large enough effect; inconclusive = small, poorly fitted or top-dose-only effect, or another doubt; inactive = no such curve, though single readings can be large; an effect the other way counts as inactive or inconclusive. % is scaled to controls: 0 for no effect and ±100 for the full control effect.

SMILES	TrxR1 inh	CtBP-E1A inh	Eya2 inh	Six1-Eya2 inh	TrxR1 substrate	GALK inh
O=C(O)c1cccc(-n2cccc2/C=C/[N+](=O)[O-])c1	10µM*	6	17%	u	6%	4%
Cc1ccc(C(C)C)c(OC(C)C(=O)NCC2(N(C)C)CCCCC2)c1 (stereo not given)	-1%	x	x	x	-9%	x
O=c1c2ccccc2nc2n1CCS2	12%	0	7%	-1	-2%[57.1 µM]	-7%
CC1=C(C(=O)N2CCN(c3ccc(Cl)cc3)CC2)C2(CCC(C)CC2)OC1=O (stereo not given)	-12%	x	x	x	-20%	x
COc1ccc2[nH]c(C(=O)N/N=C/c3ccc(O)cc3O)cc2c1	4%[57.1 µM]	x	0%	-80*	12%[57.1 µM]	5%
Cc1cc(NCCCCO)n2c(nc3ccccc32)c1C#N	76%[57.1 µM]	0	-19%	-23	280%[57.1 µM]	2%
O=C(N/N=C/c1ccccn1)c1ccncc1	6%[57.1 µM]	x	0%	-75*	1%[57.1 µM]	1%
Cc1onc(-c2ccccc2)c1C(=O)NC(=S)NNC(=O)c1ccc(O)cc1O	u	-14	-8%	-93*	-18%	0%
CC(C)(C)C(=O)N1CCN(c2nc3c(F)cccc3s2)CC1	-22%[57.1 µM]	x	x	x	-14%[57.1 µM]	x
Cc1ccc([C@@H]2C3COCC=C3C(C#N)=C(N)C2(C#N)C#N)o1 (stereo not given in full)	7.9µM*	-11	12%	-6	19%	8%
N#CC(C#N)=C1c2cc(S(=O)(=O)NCCO)ccc2-c2ccc(S(=O)(=O)NCCO)cc21	3.5µM*	2	-6%	-3	2%	0%
O=C(N/N=C/c1ccccc1Br)c1cccc(S(=O)(=O)N2CCOCC2)c1	27%	-10	-17%	-11	-1%	x
O=c1nccc(N/N=C/c2ccccc2O)[nH]1	-15%	-92*	-9%	-75*	-10%	14%
CCc1cccc(NC(=O)Cn2c(C(=O)OC)cc3occc32)c1	16%	x	x	x	12%	x
CC(C)(C)c1ccc(-c2nnc(-c3ccccc3NC(=O)c3cccc(C(F)(F)F)c3)o2)cc1	34%[11.4 µM]	x	x	x	17%[11.4 µM]	x
O=C1/C(=C/c2ccccn2)COc2ccccc21	22µM*	8	-27%	8	-14%[57.1 µM]	0%
CN(C)S(=O)(=O)c1cccc(NC(=S)Nc2cc(Cl)cc(Cl)c2)c1	20µM*	3	2%	0	-8%	0%
CCn1c(SCc2nc3sc(C(=O)O)c(C)c3c(=O)[nH]2)nc2ccccc21	-15%	-8	-13%	-68*	-16%	-5%
CCOc1ccc(N2CC(NC(=O)c3cc4ccccc4o3)CC2=O)cc1 (stereo not given)	-11%[57.1 µM]	x	x	x	-2%[57.1 µM]	x
CC(CCc1ccccc1)NC(=O)COC(=O)c1ccc([N+](=O)[O-])cc1 (stereo not given)	-16%	-1	2%	2	-7%	10%
Cc1[nH]c(=O)[nH]c(=O)c1/C=N/NC(=O)[C@@H](NC(=O)OC(C)(C)C)C(C)C	14%	-25	18%	-13	-2%	1%
O=C(C[n+]1ccc2ccccc2c1)c1ccc(F)cc1	-6%	x	x	x	11%	x
C=CCNc1oc(-c2ccc(-c3ccccc3)cc2)nc1C#N	14µM*	x	-2%	x	-4%	x
O=C(Cn1cnc([N+](=O)[O-])n1)N/N=C/c1cc(Cl)ccc1O	1%[57.1 µM]	-94*	-7%	-92*	-3%	5%
Cc1cccc(C(=O)n2nc(-c3cccnc3)nc2NCc2ccccc2)c1	16%	x	x	x	-7%	x
SMILES	TrxR1 inh	CtBP-E1A inh	Eya2 inh	Six1-Eya2 inh	TrxR1 substrate	GALK inh
COc1cccc(/C=N/Nc2ccccc2C(=O)O)c1O	-14%	-10	-6%	-5	-19%	-1%
CCC(C)c1c(N)n(S(=O)(=O)c2ccc(C)cc2)oc1=O (stereo not given)	7%[2.29 µM]	u	x	-77*	5%[57.1 µM]	x
CC(C)(C)OC(=O)N1CC=C2C(C#N)=C(N)C(C#N)(C#N)[C@H](c3cccnc3)[C@H]2C1	40µM*	-2	-3%	-10	18%	0%
C=Cc1c(C)c2cc3[nH]c(cc4nc(cc5nc(cc1[nH]2)C(C)=C5CCC(=O)O)C(CCC(=O)O)=C4C)c(C)c3C=C	5.3µM*!	2	-14%	1	11%[57.1 µM]	x
C=CCNC(=S)N/N=C(\C)c1ccccn1	-11%	-97*	22%	-89*	12%	1%
CCn1cc(C(=O)N(C)Cc2ccccc2)c(=O)c2cc(S(=O)(=O)N3CCCCC3)ccc21	1%	x	x	x	-10%	x
CCc1ccccc1N(C)C(=O)C1CCCN(c2ncnc3c2nc2n3CCCCC2)C1 (stereo not given)	11%	x	x	x	0%	x
O=C(O)CCNc1cc(N2CCN(C(=O)c3ccco3)CC2)c2noc3c2c1C(=O)c1ccccc1-3	35µM*	-85*	52%	-74*	-8%	2%
COCCCNC(=O)c1c(NC(=O)c2nc(S(C)(=O)=O)ncc2Cl)sc2c1CCCC2	1.8µM*	x	x	x	6%	x
O=C(Nc1cccc(F)c1)C1CCN(c2nc3ccccc3nc2C(F)(F)F)CC1	13%[57.1 µM]	x	x	x	0%[57.1 µM]	x
O=C(c1ccco1)N1CCN(Cc2c(Cl)cccc2Cl)CC1	14%	1	-8%	1	0%	-3%
O=c1ccc2ccc(O)cc2o1	79µM*	0	x	0	i	x
C/C(=N\NC(=O)c1c[nH]c2ccccc12)c1ccccn1	7%[57.1 µM]	-93*	-12%	-93*	-8%[57.1 µM]	-2%
CCN(CC)CCCNc1cc2n(c(=O)n1)CCc1cc(OC)c(OC)cc1-2	-15%	-69*	16%	-80*	93%	2%
CCCc1ccc(OC(=O)c2sc3ncn(Cc4cccc(F)c4)c(=O)c3c2C)cc1	4%[57.1 µM]	x	x	x	-10%[57.1 µM]	x
O=C(NCc1ccco1)C1Cc2ccccc2CN1S(=O)(=O)c1ccccc1F (stereo not given)	16µM*	0	x	-12	-1%	x
Cc1ccccc1CS(=O)(=O)c1ccc(C(=O)N2CCOCC2)cc1[N+](=O)[O-]	3%	x	5%	0	5%	-1%
O=C(c1cccc(Cl)c1)c1nn(-c2ccccc2)c(=O)cc1C(F)(F)F	28%	-73*	4%	u	-9%[57.1 µM]	-1%
